# Results taken from the supplement of paper PMC3150612.
# ± gives the standard deviation of the averaged measurements.
# Experiments:
# Drosophila melanogaster [1] = assay: olfactory response index (dipstick assay) (fraction of flies (RI; 1 aversion, 0.5 indifferent, 0 attraction)); higher = stronger aversion to the odorant; conditions: odorant concentration: 1% v/v, male
# Drosophila melanogaster [2] = assay: as above; conditions: odorant concentration: 1% v/v, female
# [3] = genotype (tubulin-GAL4 x UAS-RNAi line; control = progenitor): A5
# [4] = genotype (tubulin-GAL4 x UAS-RNAi line; control = progenitor): control
# [5] = genotype (tubulin-GAL4 x UAS-RNAi line; control = progenitor): obp 18a
# [6] = genotype (tubulin-GAL4 x UAS-RNAi line; control = progenitor): obp 22a
# [7] = genotype (tubulin-GAL4 x UAS-RNAi line; control = progenitor): obp 28a
# [8] = genotype (tubulin-GAL4 x UAS-RNAi line; control = progenitor): obp 56a
# [9] = genotype (tubulin-GAL4 x UAS-RNAi line; control = progenitor): obp 56c
# [10] = genotype (tubulin-GAL4 x UAS-RNAi line; control = progenitor): obp 56f
# [11] = genotype (tubulin-GAL4 x UAS-RNAi line; control = progenitor): obp 57a
# [12] = genotype (tubulin-GAL4 x UAS-RNAi line; control = progenitor): obp 57b
# [13] = genotype (tubulin-GAL4 x UAS-RNAi line; control = progenitor): obp 58c
# [14] = genotype (tubulin-GAL4 x UAS-RNAi line; control = progenitor): obp 59a
# [15] = genotype (tubulin-GAL4 x UAS-RNAi line; control = progenitor): obp 83a
# [16] = genotype (tubulin-GAL4 x UAS-RNAi line; control = progenitor): obp 83c
# [17] = genotype (tubulin-GAL4 x UAS-RNAi line; control = progenitor): obp 93a
# [18] = genotype (tubulin-GAL4 x UAS-RNAi line; control = progenitor): obp 99b
# [19] = genotype (tubulin-GAL4 x UAS-RNAi line; control = progenitor): obp 56h
smiles,measurement,setting,value
O=Cc1ccccc1 [benzaldehyde],olfactory response index,Drosophila melanogaster [1]; [3],0.725 ± 0.049
same,olfactory response index,Drosophila melanogaster [1]; [4],0.83 ± 0.13
same,olfactory response index,Drosophila melanogaster [1]; [5],0.53 ± 0.1
same,olfactory response index,Drosophila melanogaster [1]; [6],0.467 ± 0.074
same,olfactory response index,Drosophila melanogaster [1]; [7],0.621 ± 0.14
same,olfactory response index,Drosophila melanogaster [1]; [8],0.418 ± 0.068
same,olfactory response index,Drosophila melanogaster [1]; [9],0.522 ± 0.14
same,olfactory response index,Drosophila melanogaster [1]; [10],0.656 ± 0.11
same,olfactory response index,Drosophila melanogaster [1]; [11],0.547 ± 0.17
same,olfactory response index,Drosophila melanogaster [1]; [12],0.636 ± 0.024
same,olfactory response index,Drosophila melanogaster [1]; [13],0.702 ± 0.035
same,olfactory response index,Drosophila melanogaster [1]; [14],0.739 ± 0.0092
same,olfactory response index,Drosophila melanogaster [1]; [15],0.591 ± 0.15
same,olfactory response index,Drosophila melanogaster [1]; [16],0.557 ± 0.023
same,olfactory response index,Drosophila melanogaster [1]; [17],0.537 ± 0.042
same,olfactory response index,Drosophila melanogaster [1]; [18],0.299 ± 0.13
same,olfactory response index,Drosophila melanogaster [1]; [19],0.555 ± 0.12
same,olfactory response index,Drosophila melanogaster [2]; [3],0.8108 ± 0.005
same,olfactory response index,Drosophila melanogaster [2]; [4],0.694 ± 0.053
same,olfactory response index,Drosophila melanogaster [2]; [5],0.534 ± 0.029
same,olfactory response index,Drosophila melanogaster [2]; [6],0.708 ± 0.24
same,olfactory response index,Drosophila melanogaster [2]; [7],0.757 ± 0.076
same,olfactory response index,Drosophila melanogaster [2]; [8],0.683 ± 0.17
same,olfactory response index,Drosophila melanogaster [2]; [9],0.645 ± 0.031
same,olfactory response index,Drosophila melanogaster [2]; [10],0.75 ± 0.058
same,olfactory response index,Drosophila melanogaster [2]; [11],0.839 ± 0.059
same,olfactory response index,Drosophila melanogaster [2]; [12],0.748 ± 0.087
same,olfactory response index,Drosophila melanogaster [2]; genotype (tubulin-GAL4 x UAS-RNAi line; control = progenitor): obp 58b,0.753 ± 0.048
same,olfactory response index,Drosophila melanogaster [2]; [13],0.795 ± 0.051
same,olfactory response index,Drosophila melanogaster [2]; [14],0.863 ± 0.051
same,olfactory response index,Drosophila melanogaster [2]; [15],0.663 ± 0.16
same,olfactory response index,Drosophila melanogaster [2]; [16],0.797 ± 0.16
same,olfactory response index,Drosophila melanogaster [2]; [17],0.738 ± 0.11
same,olfactory response index,Drosophila melanogaster [2]; [18],0.379 ± 0.16
same,olfactory response index,Drosophila melanogaster [2]; [19],0.726 ± 0.091
